Results filed as inconclusive are left out. Activity calls are given as the source filed them. Calls come from the whole dose curve; as a rule, active = well fitted cell-killing curve with a large enough effect; inconclusive = small, poorly fitted or top-dose-only effect, or effect the other way; inactive = no such curve, though single readings can be large or run the other way. Residues, ends and D or L forms follow the SMILES beside them. *: point of attachment. Cbz = O=C(OCc1ccccc1)*
assay: Quantitative High-Throughput drug screen in 47 multiple myeloma cell lines against the NCATS MIPE library collection: U266_ATCC cell viability assay (AID 1919864); conditions: U266 myeloma viability, CellTiter-Glo ATP luminescence, 48 h; series mostly up to 45.8 µM; note: nearly all actives have a fitted effect of over 35% in size
Text: PI: Beverly A. Mock Ph.D.
Laboratory of Cancer Biology and Genetics,
Center for Cancer Research, National Cancer Institute,
National Institute of Health, Bethesda, Maryland
Drug resistance and disease progression are common in multiple myeloma (MM) patients, underscoring the need for new therapeutic combinations. […] We hypothesized that effective combinations would reduce MYC expression and enhance p16 activity. […] These preclinical data identify potentially useful drug combinations for evaluation in drug-resistant MM and reveal potential mechanisms of combined drug sensitivity.
Described herein is the primary MIPE qHTS used to cherrypick compounds. Validated compounds were then further tested for potential synergistic activiy.
[1] Peat TJ, Gaikwad SM, Dubois W, Gyabaah-Kessie N, Zhang S, Gorjifard S, Phyo Z, Andres M, Hughitt VK, Simpson RM, Miller MA, Girvin AT, Taylor A, Williams D, D'Antonio N, Zhang Y, Rajagopalan A, Flietner E, Wilson K, Zhang X, Shinn P, Klumpp-Thomas C, McKnight C, Itkin Z, Chen L, Kazandijian D, Zhang J, Michalowski AM, Simmons JK, Keats J, Thomas CJ, Mock BA. Drug combinations identified by high-throughput screening promote cell cycle transition and upregulate Smad pathways in myeloma. Cancer Lett. 2023 Aug 1;568:216284. doi: 10.1016/j.canlet.2023.216284. Epub 2023 Jun 24. PMID: 37356470; PMCID: PMC10408729.
SEQUENCE No. (e.g., 1, 2, 3, etc.); […] (e.g., Cells, Incubation, Reagent, etc.); VALUE and DESCRIPTION.
1; Cells; 5 uL; white, solid bottom 1536-well Greiner assay plate.
2; Compounds; 23 nL; Kalypsis pin tool (Wako USA) equipped with a 1536-well pin head to transfer to the assay plates.
3; Incubation; 48 hours; 37C incubation.
4; Reagent;5uL; CellTiter Glo (Promega).
5; Detector; 425V; Luminescence; Viewlux PerkinElmer.
NOTES (numbers refer to Sequence numbers above)
1. The cell-based screening methods employed in this study were like those previously published. Briefly, the corresponding myeloma cell lines were screened in 1,536-well plates with 500 cells, 5-uL per well for inhibition of cell viability (assessed by measuring ATP levels with CellTiterGlo).
2. NCATS MIPE 4.0 library of approved and investigational drugs were added using the Kalypsis pin tool. Wells treated with DMSO only for 100% viability and media only for 0% viability were used as controls.
3. The assay plates were covered and incubated for 48 hours in a 37C, 5% CO2 incubator with controlled humidity.
4. After 48 hours, CellTilter-GloTM luminescent substrate mix (Promega) reagent was added to the assay plate and plates we incubated for 5 min at room temperature.
5. Signal was measured as median relative luminescence units on a ViewLux (PerkinElmer) multiplate reader.
[1] Heske CM, Davis MI, Baumgart JT, Wilson K, Gormally MV, Chen L, Zhang X, Ceribelli M, Duveau DY, Guha R, Ferrer M, Arnaldez FI, Ji J, Tran HL, Zhang Y, Mendoza A, Helman LJ, Thomas CJ. Matrix Screen Identifies Synergistic Combination of PARP Inhibitors and Nicotinamide Phosphoribosyltransferase (NAMPT) Inhibitors in Ewing Sarcoma. Clin Cancer Res. 2017 Dec 1;23(23):7301-7311. doi: 10.1158/1078-0432.CCR-17-1121. Epub 2017 Sep 12. PMID: 28899971; PMCID: PMC6636827.
Potency is the fitted concentration of half-maximal effect.

Q: Which Potency does the source give for `CC1(C)O[C@@H]2C[C@H]3[C@@H]4CCC5=CC(=O)C=C[C@]5(C)[C@@H]4[C@@H](O)C[C@]3(C)[C@]2(C(=O)CO)O1` here?
A: inactive

Q: Which Potency does the source give for `COc1cc(OC)cc(-c2ccc3ncc4ccc(=O)n(-c5ccc(N6CCNCC6)c(C(F)(F)F)c5)c4c3c2)c1` here?
A: 11.8 µM (active)

Q: With `Cc1coc2c1C(=O)C(=O)c1c-2ccc2c(C)cccc12` as the compound, how does the Potency read?
A: 20.9 µM (active)

Q: For `C=C1C(=O)O[C@H]2[C@@H]1CCC(C)=CCC[C@@]1(C)O[C@@H]21`, which Potency is on record?
A: 6.62 µM (active)

Q: For `COc1cc(C(=O)NC2CCN(C)CC2)ccc1Nc1ncc2c(n1)N(C1CCCC1)CCC(=O)N2C(C)C`, which Potency is on record?
A: 18.7 µM (active)

Q: Which Potency does the source give for `Cc1nc(NC(=O)N2CCC[C@@H]2C(N)=O)sc1-c1ccnc(C(C)(C)C(F)(F)F)c1` here?
A: 8.33 µM (active)

Q: Which Potency does the source give for `COc1cc2c(cc1O)CCC1C2CC[C@@]2(C)C1CC[C@@H]2O` (stereo not given in full) here?
A: 13.2 µM (active)

Q: For `CC(C)C[C@@H](C=O)NC(=O)[C@H](CC(C)C)NC(=O)[C@H](CC(C)C)NC(=O)OCc1ccccc1` (Cbz-Leu-Leu-Leu-aldehyde), which Potency is on record?
A: 0.166 µM (active)

Q: For `CC(=O)SCC(Cc1ccccc1)C(=O)NCC(=O)OCc1ccccc1` (stereo not given), which Potency is on record?
A: 1.32 µM (active)

Q: For `c1ccc(CNc2nc(NCc3ccccc3)c3ccccc3n2)cc1`, which Potency is on record?
A: 14.8 µM (active)

Q: For `C[C@@H](Oc1ccc2[nH]nc(C=Cc3cnn(CCO)c3)c2c1)c1c(Cl)cncc1Cl`, which Potency is on record?
A: 23.5 µM (active)

Q: For `CN1CCCN(C(=O)c2cccc(-c3ccc(C=C4C(=O)Nc5ccc(Cl)cc54)o3)c2)CC1`, which Potency is on record?
A: 18.7 µM (active)

Q: For `Cc1ccc([N+](=O)[O-])cc1S(=O)(=O)N(C)N=Cc1cnc2ccc(Br)cn12`, which Potency is on record?
A: 0.0209 µM (active)

Q: Which Potency does the source give for `COc1cccc2c1C(=O)c1c(O)c3c(c(O)c1C2=O)C[C@@](O)(C(=O)CO)C[C@@H]3O[C@H]1C[C@H](N)[C@H](OC2CCCCO2)[C@H](C)O1` (stereo not given in full) here?
A: 2.35 µM (active)

Q: With `O=C(Nc1cc2cc[nH]c2cn1)c1ccccc1` as the compound, how does the Potency read?
A: 11.8 µM (active)

Q: For `CC(C)(O)[C@H]1CC[C@@](C)([C@H]2[C@@H](O)C[C@@]3(C)[C@@H]4C[C@H](O[C@@H]5O[C@H](CO)[C@@H](O)[C@H](O)[C@@H]5O)[C@H]5C(C)(C)[C@@H](O[C@@H]6OC[C@@H](O)[C@H](O)[C@@H]6O)CC[C@@]56C[C@@]46CC[C@]23C)O1`, which Potency is on record?
A: inactive

Q: Which Potency does the source give for `COc1cc(C[C@@H](CO)[C@H](CO)Cc2ccc(O)c(OC)c2)ccc1O` here?
A: 0.469 µM (active)

Q: With `CC(=O)NCC(=O)N1[C@H]2CC[C@H]1c1cc(Nc3ncc(C(F)(F)F)c(NC4CCC4)n3)ccc12` as the compound, how does the Potency read?
A: 5.9 µM (active)

Q: With `COc1cc(C(C)C)c(Oc2cnc(NC(CO)CO)nc2N)cc1I` as the compound, how does the Potency read?
A: 1.48 µM (active)

Q: Which Potency does the source give for `COc1cc(C)c(Sc2cnc(NC(=O)c3ccc(CNC(C)C(C)(C)C)cc3)s2)cc1C(=O)N1CCN(C(C)=O)CC1` (stereo not given) here?
A: 14.8 µM (active)

Q: With `C[C@H](O)[C@@H]1C(=O)N2C(C(=O)O)=C(S[C@@H]3CN[C@H](CNS(N)(=O)=O)C3)[C@@H](C)[C@@H]12` as the compound, how does the Potency read?
A: inactive

Q: With `Cc1cnc(Nc2ccc(CN3CCOCC3)cc2)nc1Nc1cccc(S(=O)(=O)NC(C)(C)C)c1` as the compound, how does the Potency read?
A: 7.43 µM (active)

Q: With `C=C1C[C@@]2(O)O[C@@]3(C[C@H]2C(C)C)[C@H](C)CC[C@H]13` as the compound, how does the Potency read?
A: inactive

Q: For `CCN(C(=O)c1c(O)c2c(Cl)cccc2n(C)c1=O)c1ccccc1`, which Potency is on record?
A: inactive

Q: For `COc1ccc(Nc2cc(-c3cnc(N)nc3)nc(N3CCOCC3)n2)cn1`, which Potency is on record?
A: 11.8 µM (active)

Q: Which Potency does the source give for `C[C@]12CCC(=O)C=C1[C@@H]1CC1[C@H]1[C@H]3[C@@H]4C[C@H]4[C@@]4(CCC(=O)O4)[C@@]3(C)CC[C@H]12` (stereo not given in full) here?
A: inactive

Q: For `CC(C)(N)c1ccc(-c2nc3ccccc3nc2-c2ccccc2)cc1`, which Potency is on record?
A: 23.5 µM (active)

Q: For `O=C(Nc1cccc(Nc2ncc(Br)c(NCCc3cnc[nH]3)n2)c1)N1CCCC1`, which Potency is on record?
A: 16.6 µM (active)

Q: With `FC(F)(F)c1ccc(Nc2nc3ccc(Oc4ccnc(-c5ncc(C(F)(F)F)[nH]5)c4)cc3[nH]2)cc1` as the compound, how does the Potency read?
A: 13.2 µM (active)

Q: For `COc1ccc(S(=O)(=O)Nc2cc(-c3c(O)ccc4ccccc34)c(O)c3ccccc23)cc1`, which Potency is on record?
A: 2.35 µM (active)

Q: For `C[N+]1(C)[C@@H]2C[C@@H](OC(=O)C(O)(c3cccs3)c3cccs3)C[C@H]1[C@@H]1O[C@@H]12`, which Potency is on record?
A: inactive

Q: Which Potency does the source give for `Nc1ccn(C2CO[C@H](CO)O2)c(=O)n1` (stereo not given in full) here?
A: inactive

Q: Which Potency does the source give for `CCc1cc(C(C)=NOCc2ccc(C3CCCCC3)c(C(F)(F)F)c2)ccc1CN1CC(C(=O)O)C1` here?
A: inactive

Q: Which Potency does the source give for `CCOC(=O)[C@H](CCc1ccccc1)N[C@@H](C)C(=O)N1[C@@H](C(=O)O)C[C@H]2CCC[C@@H]21` here?
A: 8.33 µM (active)

Q: Which Potency does the source give for `Cn1cnc(=N)c2[nH]cnc21` here?
A: 0.235 µM (active)

Q: For `COc1cc(C)c(C=CC(C)=CC=CC(C)=CC(=O)O)c(C)c1C`, which Potency is on record?
A: inactive

Q: With `Cc1ccc(O)c(C(CCN(C(C)C)C(C)C)c2ccccc2)c1` (stereo not given) as the compound, how does the Potency read?
A: inactive

Q: For `C[C@@H]1C(=O)O[C@H]2CC34[C@H]5C[C@@H](C(C)(C)C)C36[C@H](OC(=O)[C@@H]6O)O[C@@]4(C(=O)O5)[C@]21O` (stereo not given in full), which Potency is on record?
A: inactive

Q: Which Potency does the source give for `CN1C(C(=O)Nc2ccccn2)=C(O)c2sc(Cl)cc2S1(=O)=O` here?
A: 4.18 µM (active)

Q: For `CCCNC(=O)[C@H]1O[C@H]1C(=O)N[C@H](C(=O)N1CCC[C@@H]1C(=O)OC)C(C)CC` (stereo not given in full), which Potency is on record?
A: 10.5 µM (active)

— PubChem BioAssay (NCATS)
